Laboratory results from PubChem BioAssay AID1159580 (chemical genetic matrix, 2015).
Values joined by “and” are separate entries in the source; they are usually repeats but may differ in a detail not shown here. Identical values can stand only once. The campaign covered roughly 5,500 compounds. About 2,000 (36%) were called active. Another 18% or so got no clear call; they are omitted. Rule as the data show it: active = normalized growth mostly below about 0.91 (no sharp cut-off); inconclusive = no clear call, values can overlap the other calls; inactive = mostly above about 0.92. The list shows a part of the results.

Assay: chemical genetic growth profiling, strain panel (AID 1159580);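 also: tested at 20 µM; growth read once vehicle control cultures reached saturation at 30 °C; 1 = growth at the plate median or of vehicle wells; lower values mean less growth of the strain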
Conditions: S. cerevisiae deletion strains, growth OD

Measured: normalized growth

Cc1c(C)c2c(c(C)c1O)CCC(C)(CCCC(C)CCCC(C)CCCC(C)C)O2 (stereo not drawn)
inactive: locus YAL021C, strain ccr4, stronger effect = lower value 1 | locus YAL026C, strain drs2, stronger effect = lower value 0.972 | locus YAL030W, strain snc1, stronger effect = lower value 0.983 | locus YBL061C, strain skt5, stronger effect = lower value 0.989 | locus YBR009C, strain hhf1, stronger effect = lower value 0.965 | locus YBR021W, strain FUR4, stronger effect = lower value 1.03 | locus YBR023C, strain chs3, stronger effect = lower value 0.988 | locus YBR171W, strain sec66, stronger effect = lower value 0.986 | locus YBR229C, strain ROT2, stronger effect = lower value 1 | locus YBR231C, strain swc5, stronger effect = lower value 0.935 | locus YBR279W, strain paf1, stronger effect = lower value 0.99 | locus YCL011C, strain gbp2, stronger effect = lower value 0.972 | locus YCL016C, strain dcc1, stronger effect = lower value 0.982 | locus YCL029C, strain bik1, stronger effect = lower value 1 | locus YCL061C, strain MRC1, stronger effect = lower value 0.987 | locus YCL069W, strain vba3, stronger effect = lower value 0.988 | locus YCR088W, strain abp1, stronger effect = lower value 0.985 | locus YDL005C, strain med2, stronger effect = lower value 0.983 | locus YDL035C, strain GPR1, stronger effect = lower value 1.02 | locus YDL040C, strain nat1, stronger effect = lower value 0.99 | locus YDL074C, strain BRE1, stronger effect = lower value 1.02 | locus YDL101C, strain DUN1, stronger effect = lower value 1.01 | locus YDL134C, strain PPH21, stronger effect = lower value 1.01 | locus YDL185W, strain tfp1, stronger effect = lower value 1 | locus YDL192W, strain arf1, stronger effect = lower value 1.02 | locus YDR001C, strain nth1, stronger effect = lower value 0.981 | locus YDR069C, strain doa4, stronger effect = lower value 0.968 | locus YDR101C, strain arx1, stronger effect = lower value 1.01 | locus YDR137W, strain rgp1, stronger effect = lower value 0.966 | locus YDR150W, strain NUM1, stronger effect = lower value 1.01 | locus YDR159W, strain sac3, stronger effect = lower value 0.956 | locus YDR162C, strain NBP2, stronger effect = lower value 0.993 | locus YDR195W, strain ref2 0.949 | locus YDR297W, strain sur2, stronger effect = lower value 0.978 | locus YDR318W, strain mcm21, stronger effect = lower value 1 | locus YDR334W, strain swr1, stronger effect = lower value 0.985 | locus YDR335W, strain msn5, stronger effect = lower value 0.988 | locus YDR388W, stronger effect = lower value 0.976 | locus YDR392W, strain spt3, stronger effect = lower value 0.929 | locus YDR502C, strain sam2, stronger effect = lower value 0.987 | locus YEL003W, strain gim4, stronger effect = lower value 0.979 | locus YEL037C, strain rad23, stronger effect = lower value 0.987 | locus YEL061C, strain CIN8 (second series), stronger effect = lower value 0.983 | locus YEL061C, strain CIN8, stronger effect = lower value 1.01 | locus YER015W, strain faa2, stronger effect = lower value 0.986 | locus YER016W, strain bim1, stronger effect = lower value 0.975 | locus YER110C, stronger effect = lower value 1 | locus YER111C, strain swi4, stronger effect = lower value 0.985 | locus YER155C, strain BEM2 (second series), stronger effect = lower value 0.97 | locus YER155C, strain BEM2, stronger effect = lower value 1 | locus YER167W, strain BCK2, stronger effect = lower value 1.01 | locus YFR010W, strain ubp6, stronger effect = lower value 0.988 | locus YGL078C, strain dbp3, stronger effect = lower value 0.999 | locus YGL086W, strain mad1, stronger effect = lower value 1.02 | locus YGL167C, strain pmr1, stronger effect = lower value 0.968 | locus YGL173C, strain kem1, stronger effect = lower value 0.985 | locus YGL227W, strain vid30, stronger effect = lower value 0.977 | locus YGL240W, strain doc1, stronger effect = lower value 0.981 | locus YGL248W, strain PDE1, stronger effect = lower value 1.01 | locus YGL253W, strain hxk2, stronger effect = lower value 0.995 | locus YGR078C, strain PAC10, stronger effect = lower value 1 | locus YGR135W, strain pre9, stronger effect = lower value 1.02 | locus YGR229C, strain SMI1, stronger effect = lower value 1.02 | locus YGR252W, strain gcn5, stronger effect = lower value 0.95 | locus YHR013C, strain ard1, stronger effect = lower value 0.928 | locus YHR027C, strain rpn1, stronger effect = lower value 0.993 | locus YHR030C, strain SLT2, stronger effect = lower value 1.01 and 0.996 | locus YHR079C, strain IRE1 (second series), stronger effect = lower value 1 | locus YHR079C, strain IRE1, stronger effect = lower value 1.02 | locus YHR094C, strain hxt1, stronger effect = lower value 1 | locus YHR129C, strain ARP1, stronger effect = lower value 1.01 | locus YHR142W, strain chs7, stronger effect = lower value 0.994 | locus YHR200W, strain rpn10, stronger effect = lower value 0.995 | locus YIL066C, strain RNR3, stronger effect = lower value 1.01 | locus YIL073C, strain SPO22, stronger effect = lower value 1.05 | locus YIL125W, strain kgd1, stronger effect = lower value 1.03 | locus YIR030C, strain dcg1, stronger effect = lower value 0.997 | locus YJL092W, strain hpr5, stronger effect = lower value 0.975 | locus YJL095W, strain BCK1 (second series), stronger effect = lower value 0.989 | locus YJL095W, strain BCK1, stronger effect = lower value 0.998 and 1 | locus YJL115W, strain asf1, stronger effect = lower value 0.985 | locus YJL129C, strain trk1, stronger effect = lower value 1.02 | locus YJL134W, strain LCB3, stronger effect = lower value 1 | locus YJL154C, strain vps35, stronger effect = lower value 0.987 | locus YJL164C, strain tpk1, stronger effect = lower value 1.01 | locus YJL166W, strain qcr8, stronger effect = lower value 0.993 | locus YJL168C, strain set2, stronger effect = lower value 1 | locus YJL187C, strain SWE1 (second series), stronger effect = lower value 0.997 | locus YJL187C, strain SWE1, stronger effect = lower value 0.982 | locus YJR043C, strain POL32, stronger effect = lower value 1 | locus YJR066W, strain TOR1, stronger effect = lower value 0.972 | locus YKL009W, strain mrt4, stronger effect = lower value 0.969 | locus YKL068W, stronger effect = lower value 0.993 | locus YKL085W, strain MDH1 (second series), stronger effect = lower value 0.99 | locus YKL085W, strain MDH1, stronger effect = lower value 0.99 | locus YKL160W, strain elf1, stronger effect = lower value 1.01 | locus YKL190W, strain CNB1, stronger effect = lower value 1 | locus YKR001C, strain vps1, stronger effect = lower value 0.996 | locus YKR026C, strain gcn3, stronger effect = lower value 0.986 | locus YKR091W, strain srl3, stronger effect = lower value 0.982 | locus YLL001W, strain dnm1, stronger effect = lower value 0.983 | locus YLL026W, stronger effect = lower value 0.982 | locus YLL041C, strain sdh2, stronger effect = lower value 0.985 | locus YLR027C, strain aat2, stronger effect = lower value 0.993 | locus YLR039C, strain RIC1, stronger effect = lower value 1.02 | locus YLR058C, strain SHM2, stronger effect = lower value 1 | locus YLR102C, strain apc9, stronger effect = lower value 1 | locus YLR113W, strain HOG1, stronger effect = lower value 0.966 | locus YLR221C, strain rsa3, stronger effect = lower value 1.01 | locus YLR258W, strain gsy2, stronger effect = lower value 0.967 | locus YLR262C, strain YPT6 (second series), stronger effect = lower value 0.98 | locus YLR262C, strain YPT6, stronger effect = lower value 1.01 | locus YLR268W, strain sec22, stronger effect = lower value 1.01 | locus YLR320W, strain mms22, stronger effect = lower value 0.988 | locus YLR330W, strain CHS5, stronger effect = lower value 1 | locus YLR342W, strain FKS1 (second series), stronger effect = lower value 1.02 | locus YLR342W, strain FKS1, stronger effect = lower value 0.978 | locus YLR357W, strain rsc2, stronger effect = lower value 1 | locus YLR370C, strain arc18, stronger effect = lower value 0.995 | locus YLR371W, strain rom2, stronger effect = lower value 1.04 | locus YLR384C, strain iki3, stronger effect = lower value 0.978 | locus YLR418C, strain cdc73, stronger effect = lower value 0.968 | locus YML016C, strain PPZ1, stronger effect = lower value 1 | locus YML032C, strain rad52, stronger effect = lower value 0.987 | locus YML120C, strain ndi1, stronger effect = lower value 1.03 | locus YML124C, strain tub3, stronger effect = lower value 0.993 | locus YMR058W, strain fet3, stronger effect = lower value 1.01 | locus YMR078C, strain ctf18, stronger effect = lower value 1.02 | locus YMR125W, strain sto1, stronger effect = lower value 0.95 | locus YMR129W, stronger effect = lower value 0.979 | locus YMR205C, strain PFK2, stronger effect = lower value 0.933 | locus YMR223W, strain ubp8, stronger effect = lower value 1 | locus YMR231W, strain pep5, stronger effect = lower value 0.977 | locus YMR263W, strain SAP30, stronger effect = lower value 1.01 | locus YMR307W, strain GAS1, stronger effect = lower value 1.01 | locus YNL067W, strain RPL9B, stronger effect = lower value 1 | locus YNL071W, strain lat1, stronger effect = lower value 0.994 | locus YNL153C, strain GIM3, stronger effect = lower value 1.01 | locus YNL183C, strain NPR1, stronger effect = lower value 0.961 | locus YNL209W, strain ssb2, stronger effect = lower value 0.984 | locus YNL233W, strain BNI4, stronger effect = lower value 1.02 | locus YNL248C, strain rpa49, stronger effect = lower value 1.03 | locus YNL250W, strain rad50, stronger effect = lower value 1.01 | locus YNL271C, strain bni1, stronger effect = lower value 0.988 | locus YNL298W, strain CLA4, stronger effect = lower value 0.965 | locus YNL307C, strain MCK1, stronger effect = lower value 1 | locus YNL322C, strain KRE1 (second series), stronger effect = lower value 0.994 | locus YNL322C, strain KRE1, stronger effect = lower value 1 | locus YNR049C, strain mso1, stronger effect = lower value 0.988 | locus YNR052C, strain pop2, stronger effect = lower value 1.02 | locus YOL012C, strain htz1 0.962 | locus YOL147C, strain pex11, stronger effect = lower value 0.997 | locus YOR001W, strain rrp6, stronger effect = lower value 1.02 | locus YOR061W, strain CKA2, stronger effect = lower value 1.01 | locus YOR069W, strain VPS5, stronger effect = lower value 1 | locus YOR070C, strain gyp1, stronger effect = lower value 0.988 | locus YOR080W, strain dia2, stronger effect = lower value 0.985 | locus YOR083W, strain WHI5, stronger effect = lower value 1.01 | locus YOR106W, strain vam3, stronger effect = lower value 1.01 | locus YOR136W, strain idh2, stronger effect = lower value 1.01 | locus YOR144C, strain elg1, stronger effect = lower value 0.985 | locus YOR184W, strain ser1, stronger effect = lower value 0.999 | locus YOR231W, strain MKK1, stronger effect = lower value 0.972 | locus YOR265W, strain rbl2, stronger effect = lower value 0.996 | locus YOR270C, strain vph1, stronger effect = lower value 1.09 | locus YOR290C, strain snf2, stronger effect = lower value 1 | locus YOR316C, strain cot1, stronger effect = lower value 0.995 | locus YPL051W, strain arl3, stronger effect = lower value 1.01 | locus YPL055C, strain LGE1, stronger effect = lower value 1.01 | locus YPL078C, strain atp4, stronger effect = lower value 1.02 | locus YPL106C, strain sse1, stronger effect = lower value 0.966 | locus YPL240C, strain hsp82, stronger effect = lower value 0.98 | locus YPL256C, strain CLN2, stronger effect = lower value 1.02 | locus YPR119W, strain clb2, stronger effect = lower value 0.997 | locus YPR141C, strain kar3, stronger effect = lower value 1 | locus YPR163C, strain tif3, stronger effect = lower value 1 | locus YPR167C, strain met16, stronger effect = lower value 0.984 | strain wtn01, stronger effect = lower value 1.01
